For 40 sequences, PBM binding z-score results are on record in the supplement of paper PMC6555819.

This assay relates to LXRb:RXRa (NR concentration 270 nM, RXRa partner concentration 90 nM). Briefly: PBM binding z-score (relative to random genomic background probes); higher = stronger binding; sequences stand for … in GC…GCGATTGACAGCGTAGAATGAAGG
The procedure, abridged: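 Binding z-scores were set against random background probes. The data came from custom Agilent 4×180K protein-binding microarrays carrying double-stranded probes with 34-nt variable regions, incubated 1 h with ligand-free nuclear receptor dimers. Partner-specific antibodies detected binding, and scanned fluorescence was regression-normalized.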
ACAGACAGGTGATGAAGGTAACTCCGGCTATCAT had a PBM binding z-score of -0.149. Take GCGACTGGGGCAAAGCAGGTGACCATAAGGTTGG: the PBM binding z-score is -0.574. Under GCTATTAGTTGAAAGGGCAAACGAATGATTCTCG stands 1.13; under AGAATGAGGTTATTAAGATCAGGCAATTGCGGTC, 1.11. Turning to ATCTCTAGGTAAAAGTTCCGTGAATCCCGAGGAT, the PBM binding z-score was -0.0121.

In turn, GCTTGCAGATCAAGGTTAAGAAAGACTAAGCTAA returned a PBM binding z-score of 0.358. ACTAGCAGGCCAAGGGTCACTCCAGATTAGTCCG gave a PBM binding z-score of 2.39.

As to ATCGGAAGGTCGAAGGTGAGTATACCCACCCGAA, the PBM binding z-score is 1.23. With CCGACTGGGGCAAAGGTTACCATCCTCAGTACGA the figure was 1.79; with CCTACTGGGCAAAGGTCATTGATCAGTCAAAGCA, 4.8; with ATCTCTAGGTAAAGATAGTACAGTGAATGCAAAT, 0.211. The sequence CATACAGGGTCAGCTAGGCCAGAGCAGGGACGGC displayed a PBM binding z-score of 2.11. In the case of ATCTATAGGTAAAAGTTCAGTGAATCCCGAGGAT, the PBM binding z-score amounted to 1.06. Under ATCGAAAGGTCGAGGTGAGTCTAGAGAAAGGGAA stands 2.76; under TCTCGTAGATCAATAGAGGTTAAGAAAGTGCGCT, 1.71; under GCGACTGGGGCAAAGCAGGTTTCCATAAGGTTGG, -0.284. Under ACATGTAGGTTATCGGGTCATTCAGTTTGCGCAT stands 3.33. Under CCGAGTAGGTTACGGGGCATTCAGGCAACGGTGA stands 0.593. Consider GTGCCAAGGTGAATAGGTCGTTGATGAGTAGGCG, for which the PBM binding z-score amounted to 0.408. With GATACAGGGCCAAGGCCAGAGTACGCGTATTGAT the figure was -1; with CCTACTGGGCCATCAGGGCATTGATATCAACGTT, -0.817. As to ATCTCTAGGTAACCAAGTTAAGTGAATGCCGAAC, the PBM binding z-score is 0.412. Under ACTAGCAGGCCATGGGTCACTCAAGATTAGTCCG stands 0.694.

In turn, CGTCAAAGTTCAAGGTAACGAAACAGAAAGCAGC gave a PBM binding z-score of 3.3. As for TTACCAAGGTGAAGGTTGTTGATCCCTCTGTAGA, the PBM binding z-score amounted to 0.622. As for TCTAGTTGGTCACGGAGGTCTCACACGACGGGTA, the PBM binding z-score is 0.437. The sequence CGTCCAAGGTCAGCAGGTCAGTGAAAGCGACGTG registered a PBM binding z-score of 3.11. Under CCTGCTATGTCAATGGTCAGCTAAAGCAGCTCGC stands -0.227. With CCGACTGGGGCAAAGGTTACCATTCTCAGTACGA the figure was 2.02; with CGTCCAAGGTCAGCGAGGTCAGTGAATGCCGAGT, 4.28; with AGTCAAAGTTCACTAGCTAACGTAAGATTCAGCT, 3.04. TCAATTAGTTGAAGGGCAACCGACGAGTCCGTTT gave a PBM binding z-score of 0.456. Take TCTCGGAGGACACGAAAGGTTAGAGCTCGACATC: the PBM binding z-score came to 0.782. Under TGAATGAGGTTATAAGATCAGGGAGCGTTGCAAA stands 0.707; under TCTGCTAGGTCAACGAAGGTCAGCTAATCTGCTA, 3.81; under TCTTGTAGATCAACAGGAGGCTAAGAAAGATCGA, -0.391.

As to CTCGAAAGGTCGGGTGAGGTGAGTATACGGATAA, the PBM binding z-score stood at 2.18. With TAGCATAGGTCATTCAGGGGCCAGTATAGAAAGC the figure was 4.56. Regarding ATGCCAAGGTGATCGTGAGGTCGTTGATACTAAC, the PBM binding z-score came out at 0.945. Regarding GAATATAGGTAATACAAGGTGAAAGTCCGATTGT, the PBM binding z-score was 1.01.
